Mtb FBA inh = Mtb fructose-bisphosphate aldolase inhibition | P9WQA3 | purified M. tuberculosis FBA, fluorescence read-out | inhibition, % at 1 µM | actives 2.3% (n = 360,000) | AID 588726; in the data active = inhibition above about 27%;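 note: 0% = vehicle and 100% = reference inhibitor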
Target sequence (P9WQA3 whole entry, looked up): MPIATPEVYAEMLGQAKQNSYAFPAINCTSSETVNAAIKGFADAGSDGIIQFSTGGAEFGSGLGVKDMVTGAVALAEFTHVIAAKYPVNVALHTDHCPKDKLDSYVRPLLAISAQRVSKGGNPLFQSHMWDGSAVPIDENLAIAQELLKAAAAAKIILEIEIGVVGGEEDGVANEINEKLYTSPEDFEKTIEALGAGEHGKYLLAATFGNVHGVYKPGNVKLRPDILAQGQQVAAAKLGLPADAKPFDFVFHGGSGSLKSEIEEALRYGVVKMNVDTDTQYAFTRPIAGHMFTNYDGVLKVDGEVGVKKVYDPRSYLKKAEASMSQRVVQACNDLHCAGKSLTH
Rv3671c protease = inhibitors of M. tuberculosis serine protease Rv3671c | P9WHR9 | actives 0.048% (n = 320,000) | inhibition, % at 5.96 µM; in the data active = inhibition above about 38%;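 note: extracellular domain of Rv3671c used as enzyme; 0% = enzyme with DMSO and 100% = no enzyme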
UGM FP inh = blocks M. tuberculosis UGM enzyme | purified UGM, fluorescence polarization probe displacement | inhibition, % at 10 µM | actives 0.06% (n = 320,000) | P9WIQ1 | AID 504406; in the data active = inhibition above about 10%, passing the limit was not always enough
Mtb bLac sens = beta-lactam sensitization of Mtb H37Rv | inhibition, % at 25 µM | actives 0.27% (n = 330,000) | M. tuberculosis H37Rv growth with meropenem, percent inhibition; call rule not given here;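 note: growth measured after seven days incubation then overnight dye step; 0% = bacteria only wells and 100% = bacteria with antibiotic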
PriA SSB inh = K. pneumoniae PriA-SSBct interaction inhibition | AID 1272365 | AlphaScreen SSBct-PriA binding, biotinylated peptide | inhibition, % at 33 µM | actives 0.6% (n = 430,000); in the data active = inhibition mostly above about 37%, no sharp cut-off; inactive = mostly below about 20%;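 note: plate controls were negative control peptide for no effect and reference peptide for full effect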
GDH-TPI inh = counter-screen for M. tuberculosis FBA inhibitors: GDH-TPI coupled enzymes; actives 1.2% (n = 360,000); inhibition, % at 4.8 µM; GDH-TPI coupled enzyme counterscreen, NADH absorbance; in the data active = inhibition above about 30%;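 note: 0% = DMSO wells and 100% = wells lacking the enzyme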
Numbers without * were called inactive; i = inactive; nt = no result shown; + = active, no number. Only some compounds are listed: those with a hit (about 3.2% of all), similar ones and a draw of the others.

SMILES	Mtb FBA inh	Rv3671c protease	UGM FP inh	Mtb bLac sens	PriA SSB inh	GDH-TPI inh
CSc1ccc(/C=C(/NC(=O)c2ccco2)C(=O)NCc2ccco2)cc1	1	nt	-1	0	-3	41*
Cc1ccc(Nc2cc(C)nc(N3CCN(S(=O)(=O)c4ccc5c(c4)Cc4ccccc4-5)CC3)n2)cc1	nt	nt	nt	nt	-13	nt
COC(=O)Cc1c(C)c2ccc(OCC(=O)N(C)C)cc2oc1=O	138*	1	0	-1	-2	20
COc1ccc2c(CC(=O)NC(Cc3ccc(Cl)cc3)C(=O)O)cc(=O)oc2c1C (stereo not given)	121*	nt	3	-4	-5	10
Cn1nnc2c(Nc3cccc4ccccc34)ncnc21	nt	nt	nt	nt	6	nt
CCCCn1c(NC(=O)c2ccccc2)c(S(=O)(=O)c2ccc(C)cc2)c2nc3ccccc3nc21	nt	nt	nt	nt	54*	nt
O=C(CCCSc1ccc(F)cc1)Nc1nc(-c2ccccn2)cs1	nt	nt	nt	nt	11	nt
COc1cn(-c2ccc(F)cc2)nc1C(=O)NCCCn1ccnc1	nt	nt	nt	nt	0	nt
CCOc1ccc(-n2ccn3c(CC(C)CC(=O)Nc4ccc(OC)cc4)nnc3c2=O)cc1 (stereo not given)	nt	nt	nt	nt	-6	nt
COc1ccccc1NC(=O)Nc1nc(CC(=O)Nc2ccc(N(C)C)cc2)cs1	-2	15	-1	3	74*	-6
COc1cc2c(cc1OC)-c1cc(NC3CCCCCC3)nc(=O)n1CC2	15	-9	0	5	3	31*
O=C(Nc1cc(Cl)cc(Cl)c1)c1ccc2c(c1)CCCC2	nt	nt	nt	nt	-6	nt
O=C(CSc1ccc(-c2ccccn2)nn1)Nc1ccccc1C(F)(F)F	nt	nt	nt	nt	69*	nt
CCOC(=O)c1nn(-c2ccc(C)cc2)c(=O)cc1OCC(=O)NCc1ccc2c(c1)OCO2	nt	nt	nt	nt	5	nt
CCCCOc1ccc(NC(=O)N[C@@H](C)Cc2cccs2)cc1	nt	nt	nt	nt	-9	nt
O=[N+]([O-])c1cc(/C=N/n2cnnc2)ccc1N1CCCC1	-3	1	2	2	nt	37*
NS(=O)(=O)c1ccc(N2C(=O)C(=O)/C(=C(/O)c3ccccc3)C2c2ccc(Cl)cc2)cc1 (stereo not given)	-3	-1	6	-8	nt	39*
CN(C)CCCOc1ccc(Cl)cc1Br	0	-2	0	nt	51*	15
C/[N+]([O-])=C/c1ccnc2c1ccc1cccnc12	nt	nt	nt	nt	148*	nt
Cc1cc(/C=C(\C#N)C(=O)O)c(C)n1CC(C)C	2	4	0	-4	2	35*
O=C(CCl)Nc1ncc(S(=O)(=O)c2ccc([N+](=O)[O-])cc2)s1	-4	4	-1	22	8	11
CC(=O)Nc1ccc(C(=O)NN=Cc2cccnc2)cc1	nt	nt	nt	nt	-9	nt
Clc1ccc(-c2cn3cccnc3n2)cc1Cl	70*	-26	0	-4	5	15
COc1ccccc1/C=N/NC(=O)c1nnn(-c2nonc2N)c1-c1cccs1	4	-8	-3	-3	nt	43*
COCCN1CCCc2ccc(NS(=O)(=O)c3ccc(F)cc3)cc21	nt	nt	nt	nt	20	nt
SMILES	Mtb FBA inh	Rv3671c protease	UGM FP inh	Mtb bLac sens	PriA SSB inh	GDH-TPI inh
CSc1nc(-c2ccccc2)c(C#N)c(=O)[nH]1	1	0	4	2	0	4
COc1ccc(N=c2oc3cc(O)ccc3cc2C(=O)NCC2CCCO2)cc1 (stereo not given)	190*	1	1	1	-1	22
Clc1ccc(CSc2cccc3cccnc23)cc1Cl	nt	nt	nt	nt	46	nt
COc1ccc(-c2cc(=O)n(CC(=O)O)cn2)cc1	nt	nt	nt	nt	-4	nt
COc1ccc(-c2cc3nc[nH]c(=O)c3s2)cc1	+	-4	-1	69	-20	31*
O=C(Nc1ccc(Cl)cc1)Nc1ccc(Br)cn1	3	-8	-1	4	-8	-10
Cn1nc(-c2ccc(F)cc2)cc1C(=O)NCC1CCN(C(=O)NC(C)(C)C)CC1	nt	nt	nt	nt	-23	nt
O=C(NNC(=S)Nc1ccc(Cl)c(Cl)c1)c1ccccn1	3	12	0	7	92*	5
CCOc1ccc(-n2nc3cc(C)c(N)cc3n2)cc1	164*	-12	-1	2	-7	20
CCOC(=O)c1c(-c2ccc(OC)cc2)csc1N=CC1C(=O)CCCC1=O	nt	nt	nt	nt	4	nt
CCOc1cc2c(cc1O)/C(=N/O)CC1C2CCC2(C)C(O)CCC12 (stereo not given)	nt	nt	nt	nt	i	nt
CCOc1ccc(/C=N/n2nnnc2N)cc1OCC	6	-5	-1	0	nt	31*
O=C(CCSc1ccc2ccccc2n1)Nc1ccc(-c2nc3ccccc3s2)cc1	nt	nt	nt	nt	-3	nt
CCOC(=O)C1CCN(C(=O)Cc2cc(=O)oc3cc(C)ccc23)CC1	nt	nt	nt	nt	3	nt
COc1ccc(/C=C/C(=O)N2CCN(c3ccccn3)CC2)cc1OC	-3	-1	-4	0	7	39*
CN(C)c1ccc(/C=C(\NC(=O)c2ccccc2)C(=O)NCCCn2ccnc2)cc1	-2	-3	-2	4	39*	20
O=C(Nc1cc2ccccc2cc1NC(=O)C1CCCCC1)C1CCCCC1	nt	nt	nt	nt	-12	nt
CC1CN(CC(O)COC2CCC(C(C)(C)C)CC2)CC(C)O1 (stereo not given)	3	3	1	1	3	-2
O=C(NN=Cc1coc2ccccc2c1=O)c1cc(Br)c(O)c(Br)c1	nt	nt	nt	nt	-9	nt
CCCCn1c(=NC(C)=O)c(C#N)cc2c(=O)n3cccc(C)c3nc21	102*	15	-3	1	-9	0
Cc1ccnc(Nc2nc(-c3ccccn3)cs2)c1	nt	nt	nt	nt	147*	nt
CCCCCC(=O)c1ccc(O)c2ncccc12	nt	nt	nt	nt	130*	nt
COc1ccc(Nc2oc(COc3ccc(Cl)cc3)nc2C#N)cc1	3	2	2	-1	41*	-2
N#C/C(=C\Nc1ccc2c(c1)OCCO2)C(=O)NCc1ccco1	-5	2	-3	-7	-1	44*
COc1cccc2cc(C(=O)Nc3cnn(C4CCOCC4)c3)oc12	nt	nt	nt	nt	-14	nt
CC(C)(C)NC(=S)Nc1ccc(Nc2ccccc2)cc1	0	19	2	7	52*	5
CC(=NNC(=O)c1cc2ccccc2cc1O)c1cc2ccccc2o1	nt	nt	nt	nt	-8	nt
O=C(Cn1cnc2ccccc21)NCc1cnn2c1CCCC2	nt	nt	nt	nt	7	nt
Cc1cc(OC(C)C(=O)NCCCN2CCCC2=O)c2c(C)c(C)c(=O)oc2c1 (stereo not given)	112*	-7	-2	-3	-2	0

Compound activity: PubChem, several laboratories
